Assay results published in ChEMBL document CHEMBL1157539, “Thousands of chemical starting points for antimalarial lead identification” (Nature, 2010).

system: Plasmodium falciparum; assay: GSK_TCMDC: Inhibition of Plasmodium falciparum 3D7 in whole red blood cells, using parasite LDH activity as an index of growth. Test compounds present at 2uM; format: functional

Inhibition, 99%:
Cc1cc(NCCC(=O)Nc2ccccc2)nc(NCCc2ccccc2)n1.O=C(O)C(F)(F)F
COc1cccc(C=CC(=O)N(CCN)Cc2ccccc2)c1.O=C(O)C(=O)O
Cn1cc(CN2CCCC(COC(c3ccccc3)c3ccccc3)C2)cn1 (stereo not given)

Inhibition, 90%:
N#Cc1ccc(N(CCOc2ccc(Cl)c(Cl)c2)Cc2ccccc2C(F)(F)F)cc1C(F)(F)F
CN1CCN(c2cccc(-c3nnc(-c4ccc(OCC(=O)NCc5cccc(C(F)(F)F)c5)c([N+](=O)[O-])c4)o3)c2)CC1
C/C(=C\C(=O)NC1CC1)c1ccccc1OCc1ccccc1
O=C(/C=C/c1cccc(C(F)(F)F)c1)NCCCCCN1CCC(c2c[nH]c3ccccc23)CC1

Inhibition, 100%:
COc1csc2cc(Br)ccc12
Cl.FC(F)(F)c1ccc2c(NCCNc3ccnc4cc(C(F)(F)F)ccc34)ccnc2c1
COc1cc(F)c2ncc(Cl)c(C(O)CN3CCC(NC(=O)c4ccc5c(n4)NC(=O)CO5)CC3)c2c1.Cl (stereo not given)
CNS(=O)(=O)CCNCc1ccc(-c2ccc3ncnc(Nc4ccc(OCc5ccccc5)cc4)c3c2)o1
CN1CCN(c2ccnc3ccc(NC(=O)Nc4ccc5c(c4)CCC5=O)cc23)CC1
Nc1ccc(-c2ccc3ccnc(N)c3c2)cc1
CCNC(=O)Nc1ccc(N(C)c2ccnc(NC3CC3)n2)cc1
CCOc1cc(CC)ccc1C1CCN(CCN2CCC(NC(=O)c3ccc(-c4ccc(C#N)cc4)cc3)CC2)CC1
COc1ccc(NC(=O)[C@H](CC(C)C)Nc2cc(C)nc(NCc3cccc(C)c3)n2)cc1.O=C(O)C(F)(F)F
Cn1c(Sc2ncnc3sccc23)nc2ccccc21
O=C(O)C(F)(F)F.O=c1[nH]ccc2nc(N[C@@H]3CCNC3)nc(Nc3ccc4c(c3)S(=O)(=O)CC4)c12
Cc1cccc2nc(-c3ccc(-c4ccc(NC(=O)Nc5ccc(F)c(F)c5F)cc4)cc3)[nH]c12
CC(NCCc1cccc(Cl)c1)C(O)c1ccc(OCCCCCCOc2ccc(C(O)C(C)NCCc3cccc(Cl)c3)cc2)cc1 (stereo not given)
CC1CCN(C(=O)[C@H](Cc2c[nH]c3ccccc23)NS(=O)(=O)c2ccc(Cl)cc2)CC1
Cc1cccc2nc(-c3cccc(-c4ccc(C(=O)NCc5nccn5C)cc4)c3)[nH]c12
Cc1cc(=NN=CC=Cc2ccccc2)c2ccc(F)cc2[nH]1
COc1ccc(CNC2Cc3ccccc3C2)cc1-c1ccc(S(=O)(=O)NCCN2CCCC2)s1.O=C(O)C(F)(F)F
Cc1cccc2nc(C3CCN(CC4CCN(C(=O)/C=C/c5ccc(Cl)c(Cl)c5)CC4)CC3)[nH]c12

Inhibition, 98%:
CCc1ccc(O)c(-c2cc(C(=O)Nc3cccnc3)[nH]n2)c1
CCCC(C(CC1CCC(C)CC1)C(=O)NC(CCCNc1ncccn1)C(=O)Nc1nccs1)N(O)C=O (stereo not given)
O=C(N[C@@H](CC1CCCCC1)C(=O)NC1CCCc2ccccc21)c1ccc(O)c(-c2ccc(Cl)c(Cl)c2)c1 (stereo not given in full)
Cl.NCC1(c2nc(-c3ccc(Cl)c(O)c3)c(-c3ccncc3)[nH]2)CCCCC1

Inhibition, 91%:
CCNC(=O)Nc1cccc(-c2cccc(-c3nc4cc(C(F)(F)F)ccc4[nH]3)c2)c1

Inhibition, 96%:
Cl.Oc1cccc(Nc2ccnc3cc(-c4ccccn4)ccc23)c1
COc1c(CNCCCCCCNCc2c(OC)c(OC)c3ccccc3c2OC)c(OC)c2ccccc2c1OC.CS(=O)(=O)O

Inhibition, 86%:
Oc1ccc(Cl)cc1Nc1nc(C(F)(F)F)nc2ccccc12
COc1cccc(-c2csc(C(=O)NCC3CCN(Cc4ccc(C(C)C)cc4)C3)c2)c1.O=C(O)C(F)(F)F (stereo not given)

Inhibition, 97%:
Cc1[nH]c2ccc(-c3ccccc3)cc2c(=O)c1Br

Inhibition, 93%:
O=C(/C=C/c1cccc(OC(F)(F)F)c1)NCCCCCN1CCC(c2c[nH]c3ccccc23)CC1
COc1ccc(CN2CCCN(Cc3cccc(NC(=O)c4ccc5ccccc5c4)c3)CC2)cc1.O=C(O)C(F)(F)F

Inhibition, 92%:
CC(Cc1ccc(NC(=O)c2ccc(NCCc3ccccc3)cc2)cc1)NCCc1cccc(Cl)c1.Cl (stereo not given)

Inhibition, 95%:
Cc1ccccc1C1CCN(c2ccc(C(=O)NC3CC3)cn2)CC1.O=C(O)C(F)(F)F
CC(=O)Nc1ccc2[nH]cc(C3CCN(CCC4CCN(C(=O)/C=C/c5ccc(Cl)c(Cl)c5)CC4)CC3)c2c1
